# From PubChem BioAssay (NCATS)
# Values without a mark were called inactive. Records with an inconclusive call do not appear. Activity calls are given as the source filed them. Unless noted, calls follow the shape of the dose curve; as a rule, active = well fitted curve in either direction with a large enough effect (not every such curve was filed as active); inconclusive = small, poorly fitted or top-dose-only effect, or another doubt; inactive = flat fitted curve, though single readings scatter.
# Legend:
# [1] = molecular target: Lysosomal acid glucosylceramidase (Homo sapiens) (UniProt P04062); assay: Glucocerebrosidase-p2 (AID 348; in the data active = potency below about 10 µM; also: potency is read from the fitted curve at half-maximal effect); conditions: purified GBA, blue fluorogenic substrate, 40 min
# Procedure, shortened: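 Compounds titrated from 0.6 nM upwards against 0.2 nM enzyme in pH 5.9 citric acid/KH2PO4, taurocholate, tween-20; blue fluorogenic substrate 80 uM, 40 min room temperature, stopped and read Ex 365/Em 440 for AC50.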
# [2] = AP1 Signaling Pathway (AID 357); conditions: ME-180 AP-1-bla reporter, EGF-induced, beta-lactamase ratio, 5 h; at 7.69 µM (top of the series) unless noted; also: % is scaled to controls: 0 for no effect and ±100 for the full control effect
# Procedure, shortened: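 ME-180 cells with beta-lactamase reporter under AP-1 response element, stimulated with EC50 EGF; compounds tested in titration series, 5 h at 37 °C. CCF4 substrate added 2.5 h at room temperature; 460/530 nm emission ratio gave %activity and AC50.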
# [3] = molecular target: Glucocorticoid receptor (Homo sapiens) (UniProt P04150); assay: GR-GFP Redistribution (AID 450;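 active = compounds whose dose series gives a full or clear partial fitted curve of increased nuclear translocation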; also: potency is read from the fitted curve at half-maximal effect); conditions: U2OS GR-GFP nuclear translocation, laser cytometry, 2 h
# [4] = molecular target: Glucocorticoid receptor (Homo sapiens) (UniProt P04150); assay: GR-EFC Redistribution (AID 451; calls by dose curve; also: potency is read from the fitted curve at half-maximal effect); conditions: CHO-K1 GR-EFC translocation, beta-gal luminescence, 2 h
# Procedure, shortened: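 CHO-K1 cells expressing nuclear EA and GR-ED fragments of b-gal; compounds titrated up to 46 uM final, 2 h at 37 C. GR nuclear translocation read as complemented b-gal luminescence after 1 h RT detection.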
# [5] = molecular target: 3',5'-cyclic-AMP phosphodiesterase 4B (Homo sapiens) (UniProt Q07343); assay: qHTS Assay for Inhibitors of PDE-IV (AID 607; active = well fitted activation curve with a large enough effect in the main read-out, with a control signal flat, not every such curve was filed as active; also: % of control where 0% means no effect); conditions: HEK293 ACTOne CNG channel cells, membrane potential fluorescence; series mostly up to 22.9 µM
# Procedure, shortened: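 Cell-based read-out of cAMP via a modified cyclic nucleotide-gated channel and membrane potential dye (535/590 nm) in HEK293 cells expressing PDE4 endogenously. Compounds tested up to 22.9 uM final; 100 uM RO 20-1724 reference.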
# [6] = molecular target: Cytochrome P450 1A2 (Homo sapiens) (UniProt P05177); assay: p450-cyp1a2 (AID 410; calls by dose curve; also: potency is read from the fitted curve at half-maximal effect;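 as to activity change, negative = inhibition: -100% = full effect of reference inhibitor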); conditions: recombinant CYP1A2, luciferin-ME demethylation, luminescence; series mostly up to 11.4 µM
# Procedure, shortened: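 20nM CYP1A2 with 100uM Luciferin-ME (at Km) in 100mM KPO4; compound preincubated 10 min, NADPH regeneration added, 60 min at room temperature. Luciferin quantified by luminescence after detection reagent; normalized to 57 uM furafylline.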
# [7] = NFAT Signaling Pathway (AID 444); conditions: Jurkat NFAT-bla M1, carbachol, beta-lactamase ratio, 5 h; at 7.69 µM (top of the series) unless noted;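 also: carbachol stimulus at about its EC50 of 1 µM final; % is scaled to controls: 0 for no effect and ±100 for the full control effect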
# Procedure, shortened: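 Jurkat cells with NFAT-driven β-lactamase reporter and co-expressed M1 receptor, stimulated with carbachol (final 1 uM, ~EC50), compound titration, 5 h at 37 °C. CCF4 loaded 1 h at RT; 460/530 nm ratio gave %activity and AC50.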
# [8] = Stat Signaling Pathway (AID 446); conditions: ME-180 SIE beta-lactamase reporter, IL-6 stimulated, 5 h; at 7.69 µM (top of the series) unless noted;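 also: ME-180 cervical cancer cells given 40 pM IL-6 alongside compound; SIE-controlled beta-lactamase reporter measured as 460/530 nm FRET emission ratio; % is scaled to controls: 0 for no effect and ±100 for the full control effect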
# Procedure, shortened: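 Reporter line: ME-180 cervical carcinoma, SIE-beta-lactamase. Treatment: compound with 40 pM IL-6, 5 hrs, 37 C, in low-serum OPTI-MEM with 10 mM HEPES pH 7.3. Detection: 460/530 nm fluorescence.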
# [9] = molecular target: Mitogen-activated protein kinase 10 (Mus musculus) (UniProt Q61831); assay: JNK3 AlphaScreen Assay (AID 530); conditions: JNK3 lysate, c-Jun phosphorylation; series mostly up to 11.4 µM;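 also: kinase came from lysate of stimulated human HepG2 cells; signal reports phosphorylation of biotinylated GST-cJun 1-79 at Ser73 with 10 µM ATP; % is scaled to controls: 0 for no effect and ±100 for the full control effect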
# Procedure, shortened: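 Pre-activated (IL-1β/TNFα) JNK3 in HepG2 lysates phosphorylates biotin-GST-cJun(1-79), 10 uM ATP; anti-phospho-cJun(Ser73) AlphaScreen read at room temperature, pH 7.6 Tris buffer. Compounds pre-incubated 15 min as titrations.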
# [10] = molecular target: Cytochrome P450 3A4 (Homo sapiens) (UniProt P08684); assay: qHTS Assay for Activators of Cytochrome P450 3A4 (AID 885; active = well fitted curve in the direction sought with a large enough effect; an effect the other way counts as inactive or inconclusive; also: nearly all actives have a fitted effect of over 65% in size); conditions: recombinant CYP3A4, Luciferin-PPXE luminescence, 60 min; series mostly up to 11.4 µM
# Procedure, shortened: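 Signal was normalized against complete inhibition by 57 uM ketoconazole. The reaction used 20nM CYP3A4 with 25uM Luciferin-PPXE, 10-min compound preincubation and a 60-min NADPH-supported step at RT.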
# [11] = molecular target: Cytochrome P450 2C19 (Homo sapiens) (UniProt P33261); assay: qHTS Assay for Inhibitors and Substrates of Cytochrome P450 2C19 (AID 899; active = well fitted curve in the direction sought with a large enough effect; an effect the other way counts as inactive or inconclusive; also: potency is read from the fitted curve at half-maximal effect; nearly all actives have a fitted effect of over 60% in size); conditions: recombinant CYP2C19, luciferin-H EGE luminescence; series mostly up to 11.4 µM
# Procedure, shortened: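 5 nM human CYP2C19 with 10uM Luciferin-H EGE (at KM) in 50mM KPO4, compound preincubated 10 min at 37C, then NADPH regeneration for 60 min at 37C. Luciferin read by luminescence after detection reagent; normalized to 57uM ketoconazole as full inhibition.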
# [12] = molecular target: Cytochrome P450 2D6 (Homo sapiens) (UniProt P10635); assay: qHTS Assay for Inhibitors and Substrates of Cytochrome P450 2D6 (AID 891; active = well fitted curve in the direction sought with a large enough effect; an effect the other way counts as inactive or inconclusive; also: potency is read from the fitted curve at half-maximal effect; nearly all actives have a fitted effect of over 60% in size); conditions: recombinant CYP2D6, luciferin-ME EGE luminescence; series mostly up to 11.4 µM
# Procedure, shortened: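 Human CYP2D6 (5 nM) with 30 uM Luciferin-ME EGE (at Km) in 100 mM KPO4, compound preincubated 10 min, then NADPH regeneration system for 60 min at room temperature. Luciferin read by luminescence; normalized to 1.43 uM quinidine.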
# Sequence of Cytochrome P450 1A2 (Homo sapiens) (P05177 whole entry, looked up): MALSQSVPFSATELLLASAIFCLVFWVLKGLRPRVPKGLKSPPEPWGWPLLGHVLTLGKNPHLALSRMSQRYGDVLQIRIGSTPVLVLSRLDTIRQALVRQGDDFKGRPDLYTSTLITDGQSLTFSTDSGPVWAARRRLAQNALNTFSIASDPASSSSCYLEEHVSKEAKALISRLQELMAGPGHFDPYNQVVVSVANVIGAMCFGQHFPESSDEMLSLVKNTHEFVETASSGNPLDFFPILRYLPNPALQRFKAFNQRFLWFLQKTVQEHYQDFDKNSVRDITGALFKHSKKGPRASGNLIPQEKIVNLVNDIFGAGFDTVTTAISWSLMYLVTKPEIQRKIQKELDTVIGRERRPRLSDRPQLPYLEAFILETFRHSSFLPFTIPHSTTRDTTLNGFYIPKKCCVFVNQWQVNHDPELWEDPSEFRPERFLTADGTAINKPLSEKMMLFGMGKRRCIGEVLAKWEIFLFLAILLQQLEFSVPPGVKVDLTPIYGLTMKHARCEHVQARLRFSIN
# Sequence of Lysosomal acid glucosylceramidase (Homo sapiens) (P04062 whole entry, looked up): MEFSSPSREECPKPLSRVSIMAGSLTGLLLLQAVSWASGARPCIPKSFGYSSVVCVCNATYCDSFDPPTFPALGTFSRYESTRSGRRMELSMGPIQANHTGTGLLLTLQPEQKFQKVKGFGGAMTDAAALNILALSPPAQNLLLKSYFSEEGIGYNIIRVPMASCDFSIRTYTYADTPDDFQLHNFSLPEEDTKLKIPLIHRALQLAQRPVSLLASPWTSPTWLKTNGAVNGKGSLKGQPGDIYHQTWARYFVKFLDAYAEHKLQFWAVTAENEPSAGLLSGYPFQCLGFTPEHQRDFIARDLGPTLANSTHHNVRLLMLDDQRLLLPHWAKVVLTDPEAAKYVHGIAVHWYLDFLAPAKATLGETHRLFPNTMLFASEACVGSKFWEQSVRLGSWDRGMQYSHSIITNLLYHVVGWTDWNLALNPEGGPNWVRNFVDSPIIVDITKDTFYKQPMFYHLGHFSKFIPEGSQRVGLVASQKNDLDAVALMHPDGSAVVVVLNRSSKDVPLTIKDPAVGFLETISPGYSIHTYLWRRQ
# Sequence of Glucocorticoid receptor (Homo sapiens) (P04150 whole entry, looked up, the tested form may be a part): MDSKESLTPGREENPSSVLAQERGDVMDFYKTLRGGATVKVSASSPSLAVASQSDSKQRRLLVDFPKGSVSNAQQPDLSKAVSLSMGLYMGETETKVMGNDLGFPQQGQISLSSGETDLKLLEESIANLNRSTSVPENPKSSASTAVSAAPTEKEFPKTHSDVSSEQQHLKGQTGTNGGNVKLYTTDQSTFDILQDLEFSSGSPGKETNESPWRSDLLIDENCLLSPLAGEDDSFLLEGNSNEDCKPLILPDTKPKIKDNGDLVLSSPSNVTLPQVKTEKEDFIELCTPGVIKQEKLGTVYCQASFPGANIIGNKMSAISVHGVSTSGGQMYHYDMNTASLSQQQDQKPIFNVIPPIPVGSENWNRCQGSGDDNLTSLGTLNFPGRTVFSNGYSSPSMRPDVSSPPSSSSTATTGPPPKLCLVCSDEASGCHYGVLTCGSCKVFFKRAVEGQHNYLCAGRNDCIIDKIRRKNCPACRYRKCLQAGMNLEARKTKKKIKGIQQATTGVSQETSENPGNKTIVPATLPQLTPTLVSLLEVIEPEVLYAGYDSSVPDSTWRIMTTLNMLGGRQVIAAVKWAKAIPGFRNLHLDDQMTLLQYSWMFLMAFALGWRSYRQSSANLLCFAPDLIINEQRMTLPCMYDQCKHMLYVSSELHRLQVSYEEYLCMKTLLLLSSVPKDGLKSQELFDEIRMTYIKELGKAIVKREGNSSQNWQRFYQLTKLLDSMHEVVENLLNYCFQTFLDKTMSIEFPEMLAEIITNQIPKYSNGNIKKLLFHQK
# Sequence of 3',5'-cyclic-AMP phosphodiesterase 4B (Homo sapiens) (Q07343 whole entry, looked up): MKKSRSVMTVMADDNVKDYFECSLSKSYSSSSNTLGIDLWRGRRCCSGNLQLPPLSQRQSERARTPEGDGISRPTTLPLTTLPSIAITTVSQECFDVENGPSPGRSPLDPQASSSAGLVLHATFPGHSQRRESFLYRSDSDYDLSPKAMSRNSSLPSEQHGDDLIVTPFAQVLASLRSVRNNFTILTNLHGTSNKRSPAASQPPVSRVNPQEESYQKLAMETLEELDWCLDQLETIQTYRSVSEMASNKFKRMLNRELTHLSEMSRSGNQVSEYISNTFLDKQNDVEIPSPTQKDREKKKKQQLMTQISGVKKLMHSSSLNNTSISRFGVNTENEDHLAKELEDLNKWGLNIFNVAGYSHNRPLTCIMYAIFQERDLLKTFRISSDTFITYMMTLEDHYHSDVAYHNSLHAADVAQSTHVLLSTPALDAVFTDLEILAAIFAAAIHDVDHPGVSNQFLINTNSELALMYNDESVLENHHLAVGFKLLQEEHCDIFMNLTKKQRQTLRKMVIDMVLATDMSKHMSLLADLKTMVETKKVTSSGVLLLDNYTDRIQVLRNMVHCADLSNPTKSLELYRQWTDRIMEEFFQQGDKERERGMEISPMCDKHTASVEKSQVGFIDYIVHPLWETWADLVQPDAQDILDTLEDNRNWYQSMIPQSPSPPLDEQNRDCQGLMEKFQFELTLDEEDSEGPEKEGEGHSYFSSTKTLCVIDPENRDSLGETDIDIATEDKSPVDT
# Sequence of Cytochrome P450 2D6 (Homo sapiens) (P10635 whole entry, looked up): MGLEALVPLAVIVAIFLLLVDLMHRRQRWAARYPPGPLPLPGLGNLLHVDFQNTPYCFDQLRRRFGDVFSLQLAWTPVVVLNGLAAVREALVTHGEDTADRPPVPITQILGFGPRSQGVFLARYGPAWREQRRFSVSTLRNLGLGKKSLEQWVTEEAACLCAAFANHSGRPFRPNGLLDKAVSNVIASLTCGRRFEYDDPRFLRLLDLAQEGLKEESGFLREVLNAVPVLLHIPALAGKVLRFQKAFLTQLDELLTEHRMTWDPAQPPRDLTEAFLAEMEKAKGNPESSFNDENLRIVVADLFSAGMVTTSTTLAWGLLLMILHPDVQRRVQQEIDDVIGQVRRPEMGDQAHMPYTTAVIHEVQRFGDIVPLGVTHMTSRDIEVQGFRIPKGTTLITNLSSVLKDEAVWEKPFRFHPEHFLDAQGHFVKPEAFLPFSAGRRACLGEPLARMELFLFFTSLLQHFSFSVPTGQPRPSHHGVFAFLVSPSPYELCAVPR
# Sequence of Cytochrome P450 3A4 (Homo sapiens) (P08684 whole entry, looked up): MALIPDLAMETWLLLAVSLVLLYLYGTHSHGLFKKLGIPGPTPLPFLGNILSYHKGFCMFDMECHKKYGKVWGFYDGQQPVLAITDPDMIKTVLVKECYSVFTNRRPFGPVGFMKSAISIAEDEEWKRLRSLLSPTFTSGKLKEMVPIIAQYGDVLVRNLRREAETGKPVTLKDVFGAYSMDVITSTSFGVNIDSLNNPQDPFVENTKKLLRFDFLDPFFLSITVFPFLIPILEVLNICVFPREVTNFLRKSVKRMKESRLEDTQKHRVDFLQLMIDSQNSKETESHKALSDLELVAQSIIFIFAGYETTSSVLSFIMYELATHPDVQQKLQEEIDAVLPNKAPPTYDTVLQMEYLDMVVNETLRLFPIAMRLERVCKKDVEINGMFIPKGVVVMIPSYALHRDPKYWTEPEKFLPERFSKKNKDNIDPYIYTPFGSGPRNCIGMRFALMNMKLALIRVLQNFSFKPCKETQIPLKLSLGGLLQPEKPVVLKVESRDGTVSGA
# Sequence of Cytochrome P450 2C19 (Homo sapiens) (P33261 whole entry, looked up): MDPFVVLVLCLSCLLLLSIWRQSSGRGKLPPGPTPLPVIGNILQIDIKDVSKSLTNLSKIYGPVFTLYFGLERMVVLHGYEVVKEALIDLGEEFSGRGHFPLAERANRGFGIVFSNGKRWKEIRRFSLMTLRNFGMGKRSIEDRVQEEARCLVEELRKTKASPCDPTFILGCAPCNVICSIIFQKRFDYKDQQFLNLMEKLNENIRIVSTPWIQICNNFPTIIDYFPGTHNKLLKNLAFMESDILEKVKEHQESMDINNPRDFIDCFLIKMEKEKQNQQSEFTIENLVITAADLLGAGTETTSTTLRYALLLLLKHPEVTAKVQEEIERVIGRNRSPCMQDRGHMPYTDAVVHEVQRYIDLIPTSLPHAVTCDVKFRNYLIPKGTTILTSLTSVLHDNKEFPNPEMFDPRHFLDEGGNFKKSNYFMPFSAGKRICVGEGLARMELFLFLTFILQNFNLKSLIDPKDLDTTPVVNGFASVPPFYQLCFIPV
Compound,Potency [1],"activity change, negative = inhibition [2]",Potency [3],Potency [4],Potency [5],Potency [6],"activity change, negative = inhibition [7]","activity, negative = inhibition [8]",Potency [9],Potency [10],Potency [11],"activity change, negative = inhibition [6]",Potency [12]
COc1cccc2c1C(=N)c1c(O)c3c(c(O)c1C2=O)C[C@](O)(C(C)=O)C[C@@H]3O[C@H]1C[C@H](N)[C@@H](O)[C@H](C)O1,> 11.4 µM,-2.66%,> 46 µM,> 9.22 µM,inactive,–,–,–,–,–,–,–,–
O=C1CCC(c2ccccc2)=NN1c1nc2ccccc2s1,> 11.4 µM,–,> 46 µM,> 9.22 µM,inactive,0.398 µM (active),-3.68%,-10.7%,inactive,–,–,–,–
CC1(C)O[C@H]2[C@@H](c3[nH]nc4c(=O)[nH]c(=O)[nH]c34)OC[C@H]2O1,> 11.4 µM,–,> 46 µM,> 9.22 µM,inactive,inactive,-14.8%,8.45%,inactive,–,–,–,–
Cc1[nH]c2c(C)ccc(C)c2c1CC(=O)O,> 11.4 µM,–,> 46 µM,> 9.22 µM,inactive,3.16 µM (active),10.6%,9.85%,inactive,inactive,0.316 µM (active),–,–
CC1(C)O[C@@H]2O[C@H]([C@@H]3COC(C)(C)O3)[C@H](N)[C@H]2O1,> 11.4 µM,–,> 46 µM,> 9.22 µM,inactive,–,10.1%,5.21%,inactive,–,–,8.7% [at 2.29 µM],–
CN(C)Cc1cc(O)c(O)c(CN(C)C)c1,> 11.4 µM,–,> 46 µM,> 9.22 µM,inactive,inactive,3.49%,2.92%,inactive,–,–,–,–
O[C@@H](c1cc(-c2ccc(Cl)cc2)nc2ccccc12)[C@@H]1CCCCN1,> 11.4 µM,-7.25%,–,> 9.22 µM,inactive,–,–,-6.67%,inactive,–,–,–,0.631 µM (active)
